Test results: the supplement of paper PMC11001985
A number with no mark means an inactive call.

What follows are targets tested with C#CCNC(=O)CCSSCCC(=O)NCCc1ccc(C=O)c(C=O)c1 (assay: lysine labeling ratio R10:1 (500 µM / 50 µM probe), SILAC-ABPP in living cells; higher = lower intrinsic lysine reactivity toward the probe, active = 2 or less). Conditions: HeLa; probe concentrations 500 vs 50 µM.
Procedure, shortened: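 An alkyne-tagged lysine probe with a disulfide linker labelled living HeLa cells in PBS at room temperature at either 50 µM or 500 µM, using SILAC light and heavy cells in forward and reverse label swaps. Lysates were mixed, clicked to biotin-azide, trypsin-digested, enriched on neutravidin, DTT-released, alkylated and measured by LC-MS/MS on a TIMS-TOF Pro. Each lysine's R is the filtered median high-probe/low-probe MS1 peptide ratio, combined as the median over forward and reverse replicates, with 20 as the upper limit.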

Chain of UniProt P17844 (P17844 whole entry): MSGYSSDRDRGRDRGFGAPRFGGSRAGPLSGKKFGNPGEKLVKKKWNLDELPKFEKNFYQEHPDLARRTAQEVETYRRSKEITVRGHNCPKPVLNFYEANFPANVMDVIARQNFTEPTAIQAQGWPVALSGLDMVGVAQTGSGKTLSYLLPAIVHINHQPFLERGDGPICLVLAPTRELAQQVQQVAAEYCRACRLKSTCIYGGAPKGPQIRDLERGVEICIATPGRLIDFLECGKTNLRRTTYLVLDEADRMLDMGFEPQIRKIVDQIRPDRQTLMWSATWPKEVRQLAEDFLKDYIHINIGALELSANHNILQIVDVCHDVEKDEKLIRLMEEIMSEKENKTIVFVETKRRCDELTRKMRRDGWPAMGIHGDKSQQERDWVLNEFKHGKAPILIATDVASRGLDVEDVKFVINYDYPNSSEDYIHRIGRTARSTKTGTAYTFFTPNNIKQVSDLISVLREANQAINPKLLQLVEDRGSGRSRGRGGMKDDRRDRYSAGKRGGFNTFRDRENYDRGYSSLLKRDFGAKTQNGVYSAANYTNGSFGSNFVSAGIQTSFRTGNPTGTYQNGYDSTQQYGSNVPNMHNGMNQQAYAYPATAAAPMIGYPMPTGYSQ
Chain of UniProt Q9NX63 (Q9NX63 whole entry): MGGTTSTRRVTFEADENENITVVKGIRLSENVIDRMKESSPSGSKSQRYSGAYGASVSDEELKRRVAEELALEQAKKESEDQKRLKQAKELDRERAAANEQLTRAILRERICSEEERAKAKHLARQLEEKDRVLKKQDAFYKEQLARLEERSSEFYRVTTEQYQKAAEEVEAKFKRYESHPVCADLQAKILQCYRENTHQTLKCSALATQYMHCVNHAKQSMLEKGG
Chain of UniProt P02751 (P02751 whole entry): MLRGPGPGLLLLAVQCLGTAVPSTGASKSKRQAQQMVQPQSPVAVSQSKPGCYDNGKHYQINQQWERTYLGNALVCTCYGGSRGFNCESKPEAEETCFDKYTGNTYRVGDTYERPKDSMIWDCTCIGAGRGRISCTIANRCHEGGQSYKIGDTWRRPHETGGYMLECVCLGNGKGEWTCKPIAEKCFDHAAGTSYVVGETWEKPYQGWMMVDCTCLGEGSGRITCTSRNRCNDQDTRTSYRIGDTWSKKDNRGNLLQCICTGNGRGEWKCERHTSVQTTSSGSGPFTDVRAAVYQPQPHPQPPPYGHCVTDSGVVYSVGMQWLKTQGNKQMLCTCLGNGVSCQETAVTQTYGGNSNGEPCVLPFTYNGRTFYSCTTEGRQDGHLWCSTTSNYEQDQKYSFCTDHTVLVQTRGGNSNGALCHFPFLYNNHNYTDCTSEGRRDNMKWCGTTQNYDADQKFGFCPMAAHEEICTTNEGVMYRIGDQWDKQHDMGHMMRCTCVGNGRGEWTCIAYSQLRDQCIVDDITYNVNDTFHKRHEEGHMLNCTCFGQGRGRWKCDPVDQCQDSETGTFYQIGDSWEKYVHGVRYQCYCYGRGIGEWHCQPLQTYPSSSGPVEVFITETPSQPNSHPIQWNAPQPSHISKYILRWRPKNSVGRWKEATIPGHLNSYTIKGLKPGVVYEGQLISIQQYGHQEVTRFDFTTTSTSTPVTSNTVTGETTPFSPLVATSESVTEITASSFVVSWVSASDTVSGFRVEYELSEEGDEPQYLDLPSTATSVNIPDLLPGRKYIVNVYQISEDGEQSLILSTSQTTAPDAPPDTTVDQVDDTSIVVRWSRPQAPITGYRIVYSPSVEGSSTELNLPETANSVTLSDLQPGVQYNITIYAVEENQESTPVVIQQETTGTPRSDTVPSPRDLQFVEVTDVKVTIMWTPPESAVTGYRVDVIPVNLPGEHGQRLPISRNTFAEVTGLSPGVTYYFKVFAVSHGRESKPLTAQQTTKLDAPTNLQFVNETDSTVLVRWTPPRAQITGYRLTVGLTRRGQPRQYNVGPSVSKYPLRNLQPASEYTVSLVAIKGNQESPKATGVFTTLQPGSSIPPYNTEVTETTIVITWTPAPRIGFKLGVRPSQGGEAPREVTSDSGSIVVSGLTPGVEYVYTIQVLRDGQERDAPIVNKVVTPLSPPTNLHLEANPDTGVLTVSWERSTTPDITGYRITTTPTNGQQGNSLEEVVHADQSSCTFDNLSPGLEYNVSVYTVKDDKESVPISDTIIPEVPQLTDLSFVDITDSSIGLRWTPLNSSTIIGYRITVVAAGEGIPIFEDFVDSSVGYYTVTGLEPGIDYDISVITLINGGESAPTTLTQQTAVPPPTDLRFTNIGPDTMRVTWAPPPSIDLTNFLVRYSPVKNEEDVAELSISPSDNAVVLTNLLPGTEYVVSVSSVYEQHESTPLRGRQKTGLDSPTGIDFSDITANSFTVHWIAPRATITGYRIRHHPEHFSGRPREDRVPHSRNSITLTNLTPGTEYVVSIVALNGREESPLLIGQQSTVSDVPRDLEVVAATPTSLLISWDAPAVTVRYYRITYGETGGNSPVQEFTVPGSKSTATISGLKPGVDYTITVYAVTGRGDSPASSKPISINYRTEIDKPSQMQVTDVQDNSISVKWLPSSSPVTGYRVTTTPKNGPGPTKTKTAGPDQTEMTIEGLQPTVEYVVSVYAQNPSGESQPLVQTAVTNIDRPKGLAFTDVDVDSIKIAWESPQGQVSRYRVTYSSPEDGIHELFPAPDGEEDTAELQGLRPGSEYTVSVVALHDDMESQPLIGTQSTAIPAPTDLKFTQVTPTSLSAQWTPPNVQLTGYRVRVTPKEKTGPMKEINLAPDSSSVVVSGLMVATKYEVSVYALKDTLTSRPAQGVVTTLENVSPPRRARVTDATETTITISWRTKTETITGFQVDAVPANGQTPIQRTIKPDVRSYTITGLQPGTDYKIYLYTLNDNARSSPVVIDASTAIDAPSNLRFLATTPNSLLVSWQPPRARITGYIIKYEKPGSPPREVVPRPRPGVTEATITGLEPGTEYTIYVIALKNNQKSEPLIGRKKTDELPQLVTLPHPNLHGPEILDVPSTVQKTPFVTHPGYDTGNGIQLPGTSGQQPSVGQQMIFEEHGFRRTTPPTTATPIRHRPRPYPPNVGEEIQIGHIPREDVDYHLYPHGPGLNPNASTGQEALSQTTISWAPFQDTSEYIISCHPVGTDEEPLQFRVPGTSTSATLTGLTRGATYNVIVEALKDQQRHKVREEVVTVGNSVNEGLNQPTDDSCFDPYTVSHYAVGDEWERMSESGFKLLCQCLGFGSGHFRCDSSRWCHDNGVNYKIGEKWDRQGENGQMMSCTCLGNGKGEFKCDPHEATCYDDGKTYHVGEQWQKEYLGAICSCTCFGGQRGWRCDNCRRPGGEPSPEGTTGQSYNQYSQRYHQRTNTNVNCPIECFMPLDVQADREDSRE
Chain of UniProt P19438 (P19438 whole entry): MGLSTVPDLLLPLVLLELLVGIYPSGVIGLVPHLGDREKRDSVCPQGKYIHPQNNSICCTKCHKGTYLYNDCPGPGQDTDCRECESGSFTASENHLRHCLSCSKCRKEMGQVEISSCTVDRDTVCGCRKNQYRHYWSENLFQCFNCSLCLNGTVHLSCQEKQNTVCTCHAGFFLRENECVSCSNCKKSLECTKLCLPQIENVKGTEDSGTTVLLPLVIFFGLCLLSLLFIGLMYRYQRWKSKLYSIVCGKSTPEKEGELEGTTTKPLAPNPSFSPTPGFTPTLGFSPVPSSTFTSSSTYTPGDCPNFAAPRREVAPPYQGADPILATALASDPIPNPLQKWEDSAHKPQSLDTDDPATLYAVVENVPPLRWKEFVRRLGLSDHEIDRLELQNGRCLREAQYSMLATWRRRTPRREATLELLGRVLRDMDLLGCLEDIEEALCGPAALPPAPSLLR
Chain of UniProt Q8IWA5 (Q8IWA5 whole entry): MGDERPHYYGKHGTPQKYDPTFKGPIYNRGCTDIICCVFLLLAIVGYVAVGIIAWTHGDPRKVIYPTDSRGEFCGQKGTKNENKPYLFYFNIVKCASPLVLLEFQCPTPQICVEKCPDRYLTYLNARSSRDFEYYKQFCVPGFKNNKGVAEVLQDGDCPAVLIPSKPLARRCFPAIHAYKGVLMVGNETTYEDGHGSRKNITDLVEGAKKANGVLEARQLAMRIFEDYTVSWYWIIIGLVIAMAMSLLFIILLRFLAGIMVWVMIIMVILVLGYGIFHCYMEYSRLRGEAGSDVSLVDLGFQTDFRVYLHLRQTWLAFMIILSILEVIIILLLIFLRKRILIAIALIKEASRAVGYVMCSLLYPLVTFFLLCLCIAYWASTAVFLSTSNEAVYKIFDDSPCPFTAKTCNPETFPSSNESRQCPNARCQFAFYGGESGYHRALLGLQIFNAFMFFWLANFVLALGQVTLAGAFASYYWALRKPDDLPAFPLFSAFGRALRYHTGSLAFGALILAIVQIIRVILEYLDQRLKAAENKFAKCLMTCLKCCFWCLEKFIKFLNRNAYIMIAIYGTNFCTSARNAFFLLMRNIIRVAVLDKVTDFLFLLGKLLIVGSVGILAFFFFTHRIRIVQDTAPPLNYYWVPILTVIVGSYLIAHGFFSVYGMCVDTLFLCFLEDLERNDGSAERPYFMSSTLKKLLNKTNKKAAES
Chain of UniProt P05783 (P05783 whole entry): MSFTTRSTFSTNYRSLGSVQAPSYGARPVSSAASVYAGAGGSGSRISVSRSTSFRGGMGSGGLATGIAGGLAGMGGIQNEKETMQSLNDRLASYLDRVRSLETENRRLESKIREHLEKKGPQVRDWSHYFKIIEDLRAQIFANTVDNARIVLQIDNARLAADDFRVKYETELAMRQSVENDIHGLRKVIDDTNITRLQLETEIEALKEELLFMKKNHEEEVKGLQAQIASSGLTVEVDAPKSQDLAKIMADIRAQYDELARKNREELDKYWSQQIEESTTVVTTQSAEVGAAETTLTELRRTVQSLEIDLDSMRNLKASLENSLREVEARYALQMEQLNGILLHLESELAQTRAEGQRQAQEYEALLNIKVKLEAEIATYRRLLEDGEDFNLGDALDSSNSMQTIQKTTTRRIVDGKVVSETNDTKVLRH

Target | lysine labeling ratio R10:1
UniProt P62805 (lysine site: K13) | 2.71
ITGA5 (lysine site: K943) (UniProt P08648) | 2.54
NUMA1 (lysine site: K645) (UniProt Q14980) | 1.09 (active)
FN1 (lysine site: K486) (UniProt P02751) | 2.59
VAPA (lysine site: K211) (UniProt Q9P0L0) | 4.3
SLC3A2 (lysine site: K255) (UniProt P08195) | 1.64 (active)
EPHB4 (lysine site: K486) (UniProt P54760) | 4.21
UniProt P62244 (lysine site: K88) | 1.79 (active)
MYH9 (lysine site: K1673) (UniProt P35579) | 5.57
HNRNPM (lysine site: K651) (UniProt P52272) | 2.28
HNRNPA1 (lysine site: K166) (UniProt P09651) | 7.94
AGRN (lysine site: K77) (UniProt O00468) | 1.69 (active)
PRDX6 (lysine site: K56) (UniProt P30041) | 3.23
IGF1R (lysine site: K713) (UniProt P08069) | 2.62
UniProt Q9UKX5 (lysine site: K402) | 0.975 (active)
COPA (lysine site: K480) (UniProt P53621) | 4.64
DDX5 (lysine site: K56) (UniProt P17844) | 2.69
UniProt Q00341 (lysine site: K510) | 0.655 (active)
CHCHD3 (lysine site: K37) (UniProt Q9NX63) | 1.57 (active)
LGALS3BP (lysine site: K427) (UniProt Q08380) | 2.98

Target | lysine labeling ratio R10:1
KRT18 (lysine site: K111) (UniProt P05783) | 14.4
UniProt Q8WXI7 (lysine site: K12605) | 3.8
TMEM132A (lysine site: K820) (UniProt Q24JP5) | 2.33
RPS5 (lysine site: K63) (UniProt P46782) | 3.35
GNS (lysine site: K502) (UniProt P15586) | 0.59 (active)
TLN1 (lysine site: K1948) (UniProt Q9Y490) | 0.788 (active)
UniProt Q15149 (lysine site: K1833) | 2.22
KTN1 (lysine site: K617) (UniProt Q86UP2) | 1.17 (active)
HSPA5 (lysine site: K164) (UniProt P11021) | 0.987 (active)
TNFRSF1A (lysine site: K107) (UniProt P19438) | 1.07 (active)
ATP1B1 (lysine site: K113) (UniProt P05026) | 1.86 (active)
UniProt P07437 (lysine site: K58) | 2.92
LAMB1 (lysine site: K1579) (UniProt P07942) | 2.82
SEMA3C (lysine site: K731) (UniProt Q99985) | 0.505 (active)
MCAM (lysine site: K286) (UniProt P43121) | 2.67
XRCC6 (lysine site: K338) (UniProt P12956) | 1.69 (active)
PRDX1 (lysine site: K197) (UniProt Q06830) | 2.6
CKAP4 (lysine site: K388) (UniProt Q07065) | 2.6
PLXNA3 (lysine site: K622) (UniProt P51805) | 1.94 (active)
SLC44A2 (lysine site: K62) (UniProt Q8IWA5) | 2.64
